Drawing on ChEMBL document CHEMBL3988442, “University of Dundee, Small-Polar-MMV Screening Library” (2021), this text covers Percent Effect for 18 compounds.

Common to all, as to assay type: functional
Common to all, as to set-up: scale not given: direction of the effect not stated beside the values
Common to all, as to conditions: 30 µM

For assay [1], the target named is T1, Aspartate--tRNA(Asp/Asn) ligase (Mycobacterium tuberculosis (strain ATCC 25618 / H37Rv)) (UniProt P9WFW3). Further: in the data most compounds retested in dose-response had high values.
T1 sequence (whole entry): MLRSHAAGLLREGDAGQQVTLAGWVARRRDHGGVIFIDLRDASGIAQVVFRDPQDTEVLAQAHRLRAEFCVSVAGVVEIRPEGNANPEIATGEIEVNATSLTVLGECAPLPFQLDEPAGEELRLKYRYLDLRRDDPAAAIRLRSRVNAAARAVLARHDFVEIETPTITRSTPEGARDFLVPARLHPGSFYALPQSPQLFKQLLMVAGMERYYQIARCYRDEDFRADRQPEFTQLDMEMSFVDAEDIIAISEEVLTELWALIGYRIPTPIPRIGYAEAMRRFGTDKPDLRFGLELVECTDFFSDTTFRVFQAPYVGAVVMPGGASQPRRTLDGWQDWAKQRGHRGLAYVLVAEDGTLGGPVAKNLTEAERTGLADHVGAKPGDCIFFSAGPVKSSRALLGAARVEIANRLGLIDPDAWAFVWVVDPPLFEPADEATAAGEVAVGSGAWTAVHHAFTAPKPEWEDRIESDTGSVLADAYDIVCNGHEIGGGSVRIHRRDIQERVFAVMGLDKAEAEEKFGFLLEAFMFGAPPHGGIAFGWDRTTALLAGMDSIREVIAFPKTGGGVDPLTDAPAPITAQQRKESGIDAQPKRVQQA
Kind of assay: Assay for Asp RNA synthetase-1 from Mycobacterium tuberculosis.

Assay [2] addresses Shiga toxin 2 (Escherichia coli O157:H7) (UniProt P09385+P09386). As to the kind of experiment: E. coli 0.157:H7 Shiga Toxin SOP - stx2 screening assay.
The target of assay [3] is AMP-activated protein kinase, AMPK (Homo sapiens) (UniProt P54646+O43741+P54619+Q9UGJ0+Q9Y478+Q13131+Q9UGI9). Kind of assay: AMP-dependent Kinase enzyme assay. An in vitro enzyme assay that detects ADP turnover that is directly proportional to AMPK activity. This uses naive AMPK that is activated during the assay with MK-8722.

Consider `CCc1csc(CCNC(=O)C2CC(=O)N(C(C)C)C2)n1` (stereo not given), for which the Percent Effect is -1.9% in assay [1] and -30.4% in assay [2].

Consider `Cc1csc(C2CCCN(C(=O)c3cc(Cl)c[nH]3)C2)n1` (stereo not given), for which the Percent Effect was -3.61% in assay [1] and 29.7% in assay [2].

With `NC(=O)C1CCN(C(=O)NCc2ccccc2Cn2cncn2)CC1`, the Percent Effect worked out at 2.04% in assay [1] and 1.76% in assay [2].

On to `Cc1cnc(CN(C)C2CCN(CC(=O)N(C)c3nccs3)C2)o1` (stereo not given), for which the Percent Effect in assay [1] was -1.66%; in assay [2], -15.8%.

Consider `c1ccc(-n2ncc(CN3CCCC3Cn3cccn3)n2)cc1` (stereo not given), for which the Percent Effect is -5.28% in assay [1] and 2.57% in assay [2].

On to `O=C(c1cccn1Cc1cccs1)N1CCN(C(=O)C2CC2)CC1`, for which the values for the Percent Effect in assay [1] and in assay [2] were 4.89% and -4.84%, respectively.

Turning to `O=C(NCCCn1cccn1)C1(c2ccc(Br)cc2)CC1`, the Percent Effect in assay [1] was determined as 0.575%; in assay [2] it was 8.42%.

For `O=c1cc(Cn2cncn2)nc2n1CCCN(CC1CC1)C2`, the Percent Effect is -4.96% in assay [1] and -0.568% in assay [2].

Take `CCO[C@@H]1CO[C@@]2(CCCN(C(=O)COc3ccccc3OC)C2)C1`: the Percent Effect in assay [1] is 1.03%; in assay [2] it was -25.3%.

For the compound `CC(=O)Nc1ccc(-c2ccccc2CCN)cc1`, in assay [3], the Percent Effect was 3.13%.

As to `CC(C(=O)N1CCCN(c2ncccc2C#N)CC1)n1ccnc1` (stereo not given), the Percent Effect in assay [1] is -0.45%; in assay [2], 24%.

For the compound `O=C(N1CCOCC1)[C@@]12CCO[C@@H]1CCN(CCN1CCCCC1)C2`, the Percent Effect in assay [1] is 3.6%; in assay [2], -37.5%.

`Cc1ccc2oc(CNC(C)c3nnc4n3CCCC4)cc2c1` (stereo not given): the Percent Effect in assay [1] is -1.73%; in assay [2], -34.3%.

For the compound `Cc1cnn(CC2CCCN2Cc2nc3ccccc3nc2C)c1` (stereo not given), the Percent Effect was -1.82% in assay [1] and -1.37% in assay [2].

`CCS(=O)(=O)N1CCC2(CCCN(Cc3cc(OC)ccc3F)C2)C1` (stereo not given): the figures for the Percent Effect in assay [1] and in assay [2] were 0.836% and -3.7%, respectively.

Turning to `CC(C)NC(=O)N1CCc2nc(C(=O)NCc3ccccc3)sc2CC1`, the Percent Effect turned out to be 0.168% in assay [1] and 4.49% in assay [2].

As for `Cc1ccc2c(ccn2CC(=O)NC[C@@H]2CCCN3CCCC[C@H]23)c1`, the Percent Effect in assay [1] is 2.12%; in assay [2], -7.12%.

Take `CN(C)CC(=O)N1C[C@@H]2CC[C@H](Oc3ccccc3Cl)[C@@H]2C1`: the Percent Effect in assay [1] stood at 1.77%; in assay [2] it was 12.4%.
